The subject of this test is VDR:RXRa (NR concentration 270 nM, RXRa partner concentration 90 nM). Briefly: PBM binding z-score (relative to random genomic background probes); higher = stronger binding; sequences stand for … in GC…GCGATTGACAGCGTAGAATGAAGG
As to the method:
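Protein-binding microarray (Agilent 4x180K custom design, double-stranded 60-nt probes: 5' GC cap, 34-nt variable region, 24-nt constant primer region; full probe sequence given). Purified or IVT nuclear receptor:RXRα heterodimers (3:1 NR:RXRα, mostly 270:90 nM) or homodimers were incubated for 1 h in PBS with 2% milk and no ligand, then detected with Alexa488 antibodies. Fluorescence from o1-orientation probes (~5 replicates averaged) was converted to z-scores against 500 random hg19 background probes. Variable regions are seed direct-repeat (DR0–DR5) sites, all their single-nucleotide variants and half-site ablations.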
In turn, CGAACTAGGTCACCAGGACAGTGGAGAGGTTGGA came in with a PBM binding z-score of 1.99.
The sequence CAAACTAGGTCACGAAAGGTCAAATTCGAATGAC displayed a PBM binding z-score of 6.93.
As for ATCGAAAGGTCGAAGGTGAGTCTACCCACCCGAA, the PBM binding z-score was 3.08.
The value for CGAACTAGGTCACCAGTACAGTGAAGAGGTTGGA was 2.27; that for TAGCCTAGGTCATTCAGGGGTCAGTATAGAAAGC was 6.03.
For the sequence ATATGGAGGTTAGGGTCATTCAGAAAGTAGGGAA, the PBM binding z-score was 4.64.
To CGAACTAGGTCCAAGGACAGTGAAAGGCGACGTA belongs -0.332; to CCGAGTCGGTTACGAGGGGGCATTCAGTGCGAAT, 3.65.
CGTCCAAGGTCAAGGGCAGTGAAAGAGACTCGAA: the PBM binding z-score turned out to be 3.68.
The sequence CTATGTAGGTTAATGGGGTCATTCAGTTTGAAAG gave a PBM binding z-score of 7.83.
Sequence CCGAGTAGGTTACGAGGGGGCATTTAGTGCGAAT had a PBM binding z-score of 4.94.
Regarding CCGAGTAGTTTACGAGGGGGCATTCAGTGCGAAT, the PBM binding z-score stood at 4.03.
The value for ATATGTAGGTTAGGGTGATTCAGAAAGTAGGGAA was 1.09.
Sequence TAGCCTAGGTCATAGGCCAGTATACCACGCGAAC came in with a PBM binding z-score of 1.74.
The sequence TCGAGTAGGTGACGGGGGCATTCAGGGATGAAGA had a PBM binding z-score of 3.36.
With AATACAGGGTCACTAGGCCCGAGTAGGTACGAAT, the PBM binding z-score was 3.96.
The value for CTATGTAGGTTAAGGCGGTCATTCAGTTTGAAAG was 3.84.
For the sequence CCTACTGGGCCAAAAATGTCATTGATGCCGATAA, the PBM binding z-score came to 0.0323.
For the sequence ATATGTAGGTGAAGGGTCATTCAGGTTGGTTCGC, the PBM binding z-score is 5.46.
The value for ATTTGTAGGTTATCGGGTCATTCAGTTTGCGCAT was 5.57; that for ATCGAATGGTCGTGAGGTGAGTATACAGAAAGGC was -0.0757.
To ATCGAAAGGTCGAGGAGGTGAGTATACACCGTTT belongs 4.25.
The value for CCGAGTAGGTTACGAGGGGGCATTCACTGCGAAT was 4.98; that for CAGCCTAGGTGAGGGCCAGTATAGGAGGAACGTT was -0.634; that for AACGAAAGGTCGACGAGGTGAGTATACACCGTTT was 5.12.
In turn, CCAGAAAGGTGAAAGGTAACTCAGTCTGGTACGC showed a PBM binding z-score of 1.81.
For CGAACTAGGTCAAAGGACAGGGAAAGGCGACGTA, the PBM binding z-score was 1.27.
The value for TAGCCTAGGTCATTCAGGGGCCAGAATAGAAAGC was 3.17.
With AGTCAAAGTTCAGCACGAGGTAACGTAAAGCACG, the PBM binding z-score came out at 3.25.
With TCTAGTTGGTCAAAGGCCACACACTCGAAATGCG, the PBM binding z-score stood at 1.04.
To CTATGTAGGTTAAGGGGGTCATTCCGTTTGAAAG belongs 7.25.
The sequence CGTCCAAGGTCAATTCTAGGTCAGTGAAAGCATT yielded a PBM binding z-score of 4.61.
CGAACTAGGTCAAAGGACAGTGATAGGCGACGTA returned a PBM binding z-score of 1.45.
CTATGTAGGTAAAGGGGGTCATTCAGTTTGAAAG returned a PBM binding z-score of 6.95.
To AGATTGAGGTTACCAAAGATCAGGGAAACGCTTG belongs 1.39; to ATATGTAGGTTAAGGTCATTCAGAAAGTAGGGAA, 4.69.
With ACTCGGGGGACAAAGGTCAGAGCTACGCCAGTGA, the PBM binding z-score was 4.66.
Consider TCTAGTTGGTCGCGGAGGTCACACACGACGGGTA, for which the PBM binding z-score came out at 4.55.
With TTATCAAGGTGAAAGGTCGTTGATGCACGCCTTG, the PBM binding z-score is 3.29.
For TGGCCTAGGTCATGCGGGCCAGTATAGTGTCGGC, the PBM binding z-score came to 2.64.

(Values after the supplement of paper PMC6555819.)
